Experiment [1] is described as follows: qHTS assay to identify aromatase inhibitors - cell viability counter screen (AID 743084).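 Note: cells stimulated with testosterone during compound exposure; nearly all actives have a fitted effect of over 55% in size.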 Note: potency is the fitted concentration of half-maximal effect.
For experiment [2], the target named is Aryl hydrocarbon receptor (Homo sapiens) (UniProt P35869). The experiment is described as follows: qHTS assay to identify small molecule that activate the aryl hydrocarbon receptor (AhR) signaling pathway (AID 743085).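 Note: HG2L7.5c1 human HepG2 liver cells with stably integrated DRE-driven firefly reporter; series mostly up to about 70 µM; nearly all actives have a fitted effect of over 15% in size.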 Put shortly: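 A multiplexed format paired cell viability (CellTiter-Fluor fluorescence) with AhR-dependent luciferase output (ONE-Glo luminescence) in the same wells of HepG2 DRE-luc cells after 24 h compound exposure at 37C.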

Experiment [3] is described as follows: qHTS assay to identify small molecule that activate the aryl hydrocarbon receptor (AhR) signaling pathway - cell viability counter screen (AID 743086). Note: nearly all actives have a fitted effect of over 45% in size. Note: potency is the fitted concentration of half-maximal effect. In a few lines: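 HepG2-AhR-luc (HG2L7.5c1) cells, 4000/well, treated 24 h at 37 C with compound; viability measured as CellTiter-Fluor fluorescence after 30 min in the same wells as the luciferase read.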
Experiment [4] can be described thus: qHTS assay to identify small molecule antagonists of the peroxisome proliferator-activated receptor gamma (PPARg) signaling pathway - cell viability counter screen (AID 743194). Note: nearly all actives have a fitted effect of over 55% in size. Put shortly:
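Cytotoxicity counter screen in PPARg-bla HEK293H cells, same wells as reporter assay. Compounds plus 50 nM rosiglitazone (final) for 17 h at 37 C, then viability read by CellTiter-Glo luminescence.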

A short description of experiment [5]: qHTS assay for small molecule agonists of the antioxidant response element (ARE) signaling pathway - cell viability counter screen (AID 743203; calls by dose curve; note: nearly all actives have a fitted effect of over 55% in size). Put shortly: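 ARE-bla HepG2 cells were plated, rested 5 h at 37C/5% CO2, then exposed to compounds in DMSO for 16 h. Viability was read as CellTiter-Glo luminescence after 30 min at room temperature, in the same wells as the ARE screen.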

Experiment [6] is described as follows: qHTS assay for small molecule activators of the heat shock response signaling pathway - cell viability counter screen (AID 743209). Note: nearly all actives have a fitted effect of over 50% in size. In a few lines:
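HSE-bla HeLa cells plated overnight, then exposed to Tox21 compounds (23 nL in DMSO) for 5 h at 37 C. After the bla reporter read, CellTiter-Glo was added in the same wells and luminescence read after 30 min at room temperature.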

Experiment [7] can be described thus: qHTS assay for small molecule activators of the heat shock response signaling pathway (AID 743210; active = well fitted activation curve with a large enough effect in the signal ratio in the repeat runs, with a control signal flat, not every such curve was filed as active; the % refers to the signal ratio;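 note: HeLa cells with beta-lactamase reporter driven by heat shock elements; series mostly up to about 63 µM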). In a few lines: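 Quantitative high-throughput format using an engineered HeLa line in which heat shock response elements drive beta-lactamase; after 5 h with compound, cells received a B/G FRET substrate and fluorescence was read.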
The target in experiment [8] is Peroxisome proliferator-activated receptor gamma (Homo sapiens) (UniProt P37231). As to the kind of experiment: qHTS assay to identify small molecule agonists of the peroxisome proliferator-activated receptor gamma (PPARg) signaling pathway (AID 743094; active = well fitted activation curve with a large enough effect in the signal ratio in the repeat runs, not every such curve was filed as active; the % refers to the signal ratio). In a few lines:
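GeneBLAzer PPARg UAS-bla HEK293H cells were plated, rested 5 h, then exposed to compounds for 17 h at 37C. Beta-lactamase activity was read by LiveBLAzer B/G FRET substrate fluorescence after 1 h at room temperature.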

Experiment [9] shares this target. The experiment is described as follows: qHTS assay to identify small molecule antagonists of the peroxisome proliferator-activated receptor gamma (PPARg) signaling pathway (AID 743191; calls by dose curve; note: series mostly up to about 63 µM; nearly all actives have a fitted effect of over 30% in size). In a few lines: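 GeneBLAzer PPARg UAS-bla HEK293H cells, 5 h post-plating, exposed to compounds 17 h at 37C. LiveBLAzer B/G FRET substrate added for 1 h at room temperature; beta-lactamase reporter read by fluorescence intensity.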

Experiment [10] can be described thus: qHTS assay for small molecule agonists of the antioxidant response element (ARE) signaling pathway (AID 743202; active = well fitted activation curve with a large enough effect in the signal ratio in the repeat runs, not every such curve was filed as active; the % refers to the signal ratio; note: potency is the fitted concentration of half-maximal effect). In a few lines: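 Agonist mode reporter screen: HepG2 cells with ARE-controlled beta-lactamase are incubated with test compounds for 16 h at 37 C, and beta-lactamase activity is measured as fluorescence of cleaved B/G FRET substrate.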

Inconclusive results are not listed. Active and inactive are the calls of the source. Unless noted, calls come from the whole dose curve; as a rule, active = well fitted curve in the direction sought with a large enough effect in the repeat runs; inconclusive = weak or mixed curves; inactive = no such curve, though single readings can be large; an effect the other way counts as inactive or inconclusive.

Chain of Aryl hydrocarbon receptor (Homo sapiens) (P35869 whole entry, looked up): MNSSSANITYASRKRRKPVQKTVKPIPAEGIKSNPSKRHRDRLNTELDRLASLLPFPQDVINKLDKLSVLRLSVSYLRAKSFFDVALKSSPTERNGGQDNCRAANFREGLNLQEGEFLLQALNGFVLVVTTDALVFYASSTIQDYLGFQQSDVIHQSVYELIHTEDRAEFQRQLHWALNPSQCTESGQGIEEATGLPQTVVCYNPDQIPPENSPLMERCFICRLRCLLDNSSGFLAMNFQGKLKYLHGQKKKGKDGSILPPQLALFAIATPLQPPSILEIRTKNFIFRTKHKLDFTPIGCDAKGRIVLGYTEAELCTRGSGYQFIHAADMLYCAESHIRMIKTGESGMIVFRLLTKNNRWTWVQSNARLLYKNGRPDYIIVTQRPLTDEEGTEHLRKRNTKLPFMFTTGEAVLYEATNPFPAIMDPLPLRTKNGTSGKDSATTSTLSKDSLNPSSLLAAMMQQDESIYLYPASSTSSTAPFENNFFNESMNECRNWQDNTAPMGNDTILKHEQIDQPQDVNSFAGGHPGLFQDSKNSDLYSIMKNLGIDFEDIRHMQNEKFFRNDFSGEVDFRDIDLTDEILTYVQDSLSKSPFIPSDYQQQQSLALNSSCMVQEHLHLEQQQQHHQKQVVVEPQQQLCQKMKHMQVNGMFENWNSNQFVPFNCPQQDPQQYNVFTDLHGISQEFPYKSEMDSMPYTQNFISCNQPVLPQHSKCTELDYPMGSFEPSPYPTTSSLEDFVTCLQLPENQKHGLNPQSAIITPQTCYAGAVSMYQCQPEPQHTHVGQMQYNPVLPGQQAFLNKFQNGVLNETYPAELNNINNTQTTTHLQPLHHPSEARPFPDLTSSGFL
Chain of Peroxisome proliferator-activated receptor gamma (Homo sapiens) (P37231 whole entry, looked up): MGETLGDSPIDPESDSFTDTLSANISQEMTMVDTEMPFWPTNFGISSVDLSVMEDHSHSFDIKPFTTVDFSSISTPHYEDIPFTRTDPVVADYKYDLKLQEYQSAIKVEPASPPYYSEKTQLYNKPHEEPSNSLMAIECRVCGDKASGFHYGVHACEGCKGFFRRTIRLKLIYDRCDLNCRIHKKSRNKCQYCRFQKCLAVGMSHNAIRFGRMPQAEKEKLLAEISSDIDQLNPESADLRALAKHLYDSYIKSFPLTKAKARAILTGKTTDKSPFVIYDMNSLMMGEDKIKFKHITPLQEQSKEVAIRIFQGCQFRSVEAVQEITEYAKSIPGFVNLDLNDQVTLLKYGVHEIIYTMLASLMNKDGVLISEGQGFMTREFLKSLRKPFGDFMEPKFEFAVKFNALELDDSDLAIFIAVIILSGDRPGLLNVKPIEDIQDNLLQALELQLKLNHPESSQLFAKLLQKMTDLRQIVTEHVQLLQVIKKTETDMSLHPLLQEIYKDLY

As for `CC[C@H](NC(=O)c1cc(F)ccc1NS(=O)(=O)c1cccc2cccnc12)c1ccccc1`, the Potency entry in [1], in experiment [2], in experiment [3], in experiment [4], in [5] and in experiment [6] was “inactive” each time. In addition, the Potency entry in [7] is “inactive”.
For `CCn1cc(C(=O)O)c(=O)c2cc(F)c(N3CCNCC3)nc21`, the Potency entry in [1], in experiment [2], in [8], in experiment [9], in experiment [4] and in experiment [10] was “inactive” each time. Besides, the Potency result in [5] and in [6] was “inactive” throughout.
As to `O=S1OCCO1`, the Potency result in [1], in experiment [2], in experiment [8], in experiment [9], in experiment [4] and in experiment [10] was “inactive” each time. In addition, the Potency result in experiment [5], in [6] and in [7] was “inactive” in each case.
Consider `C/C=C(\C)C(=O)OCCC(C)CCC=C(C)C` (centres undefined), for which the Potency entry in experiment [1], in experiment [2], in experiment [3], in experiment [4], in experiment [10] and in experiment [5] was “inactive” in each case. Further, the Potency result in experiment [6] and in [7] was “inactive” throughout.
With `C[N+](C)(C)CCOC(N)=O`, the Potency entry in experiment [1], in [2], in experiment [3], in experiment [4], in experiment [10] and in experiment [5] was “inactive” throughout. Moreover, the Potency entry in experiment [6] and in experiment [7] was “inactive” throughout.
`CC1=CC(=O)CC(C)(C)C1(O)/C=C/C(C)=C\C(=O)O` (centres undefined): the Potency result in experiment [1], in experiment [2], in experiment [8], in experiment [9], in experiment [4] and in experiment [10] was “inactive” in each case. For the same compound, the Potency entry in experiment [5], in experiment [6] and in [7] was “inactive” in each case.
For `NC(=O)N(O)[C@@H]1COc2cc(OCc3ccccc3)ccc21`, the Potency entry in experiment [1], in experiment [2], in experiment [8], in experiment [9], in experiment [4] and in experiment [10] was “inactive” in each case. Moreover, the Potency entry in experiment [5], in experiment [6] and in experiment [7] was “inactive” in each case.
Turning to `COCc1c(C(C)C)nc(C(C)C)c(/C=C/[C@@H](O)C[C@@H](O)CC(=O)O)c1-c1ccc(F)cc1`, the Potency result in experiment [1], in experiment [2], in [3], in experiment [4], in [5] and in [6] was “inactive” in each case.
As to `CN1CCCN=C1/C=C/c1cccs1`, the Potency entry in experiment [1], in [2], in experiment [8], in experiment [9], in experiment [4] and in experiment [5] was “inactive” each time. Also, the Potency result in experiment [6] and in [7] was “inactive” each time.
Consider `O=C(O)c1cccnc1C(=O)O`, for which the Potency entry in experiment [1], in experiment [2], in experiment [8], in experiment [9], in [4] and in experiment [10] was “inactive” each time. Also, in [6], the Potency result is “inactive”.
For the compound `CO[C@H]1O[C@H](CO)[C@@H](O)[C@H](O)[C@H]1O`, the Potency result in [1], in experiment [2], in experiment [8], in experiment [9], in experiment [4] and in experiment [10] was “inactive” each time. The Potency result in experiment [5] and in experiment [7] was “inactive” in each case.
For the compound `CCCC1C(CC)=CC(CC)=CN1c1ccccc1` (centres undefined), the Potency result in [1], in [2], in [8], in experiment [9], in [4] and in experiment [5] was “inactive” throughout. Also, the Potency result in experiment [6] and in experiment [7] was “inactive” throughout. Moreover, the Potency in experiment [10] is 54.5 µM (active).
With `CO[C@H]1C=CO[C@@]2(C)Oc3c(C)c(O)c4c(O)c(c5c(c4c3C2=O)=NC2(CCN(CC(C)C)CC2)N=5)NC(=O)/C(C)=C\C=C/[C@H](C)[C@H](O)[C@@H](C)[C@@H](O)[C@@H](C)[C@H](OC(C)=O)[C@@H]1C`, the Potency in experiment [1] is 30 µM (active); in experiment [3] it was 15 µM (active). Further, the Potency result in experiment [2], in experiment [4], in [6] and in experiment [7] was “inactive” in each case.
Regarding `C[N+]1(C)CCC(=C(c2ccccc2)c2ccccc2)CC1`, the Potency result in [1], in experiment [2], in [3], in experiment [4], in experiment [5] and in [6] was “inactive” throughout.
With `CCCCN(CCCC)CCCOC(=O)c1ccc(N)cc1`, the Potency result in [1], in experiment [2], in experiment [8], in experiment [9], in experiment [4] and in experiment [10] was “inactive” each time. In addition, the Potency result in experiment [5] and in experiment [6] was “inactive” each time.
In the case of `C(=C\c1ccccc1)/CN1CCN(C(c2ccccc2)c2ccccc2)CC1`, the Potency result in experiment [1], in experiment [2], in [3], in [5] and in experiment [6] was “inactive” each time.
For `CC(C)(C)C(=O)O`, the Potency result in experiment [1], in experiment [3], in [8], in [9], in experiment [4] and in experiment [5] was “inactive” each time. Moreover, the Potency result in experiment [6] and in experiment [7] was “inactive” throughout.

The values above are taken from PubChem BioAssay (Tox21).
